Source: PubChem BioAssay (EPA / NIEHS)
Results filed as inconclusive are left out. Activity calls are given as the source filed them. Rule for the calls, unless noted: active = hit-call score of the fitted dose curve at least 0.9, where 1 is the maximum; inconclusive = response in the unintended direction; inactive = score below 0.9.

Experiments:
[1] = ATG_TCF_b_cat_CIS: Attagene CIS-FACTORIAL HepG2 Assay for human T-Cell-Factor with beta-catenin (TCF/b-cat) (AID 2282965; active = hit-call score of the fitted dose curve at least 0.9, where 1 is the maximum; inactive = score below 0.9); conditions: HepG2 TCF/beta-catenin cis-reporter transcription, actives raise or lower the signal
Procedure, shortened: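 Endogenous TCF/LEF activity read as reporter transcript level via RT-PCR and capillary electrophoresis fluorescence in transfected HepG2, 24 h exposure; gain or loss of signal fitted against DMSO controls.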

[2] = ATG_TAL_CIS: Attagene CIS-FACTORIAL HepG2 Assay for human TAL Basal Promoter (AID 2282966; active = hit-call score of the fitted dose curve at least 0.9, where 1 is the maximum; inactive = score below 0.9;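 note: background control endpoint measuring basal TAL promoter reporter mRNA not a specific factor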); conditions: HepG2 Attagene cis-factorial TAL promoter reporter; actives raise or lower the signal
Procedure, shortened: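 Background-control endpoint: basal TAL promoter reporter transcripts in transiently transfected HepG2, measured 24 h after dosing. Read-out by RT-PCR with fluorescent primer extension and capillary electrophoresis; gain or loss of signal fitted relative to DMSO.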

[3] = ATG_TGFb_CIS: Attagene CIS-FACTORIAL HepG2 Assay for human Transforming Growth Factor (TGF) (AID 2282967; active = hit-call score of the fitted dose curve at least 0.9, where 1 is the maximum; inactive = score below 0.9); conditions: HepG2 Attagene CIS TGFb reporter, mRNA transcription; actives raise or lower the signal
Procedure, shortened: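 Liver HepG2 line, cis-factorial reporter panel, 24 h dosing. Quantitation: RT-PCR products labeled with 6-FAM, cut with HpaI, resolved by capillary electrophoresis; DMSO-referenced bidirectional analysis.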

[4] = ATG_VDRE_CIS: Attagene CIS-FACTORIAL HepG2 Assay for human Vitamin D Receptor Element (VDRE) (AID 2282968; active = hit-call score of the fitted dose curve at least 0.9, where 1 is the maximum; inactive = score below 0.9); conditions: HepG2 VDRE cis-reporter transcription, actives raise or lower the signal
Procedure, shortened: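 Measures endogenous factor activity through cis-element-driven reporter transcripts in transiently transfected HepG2. Cells are treated 24 h; reporter mRNA is quantified by RT-PCR and capillary electrophoresis; fitting is bidirectional.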

[5] = target: Steroid hormone receptor ERR1 (Homo sapiens) (UniProt P11474); assay: ATG_ERRa_TRANS: Attagene TRANS-FACTORIAL HepG2 Assay for human Estrogen-Related Receptor alpha (ERRa) (AID 2282971); conditions: HepG2 Attagene TRANS reporter, ERRa transactivation
Sequence of Steroid hormone receptor ERR1 (Homo sapiens) (P11474 whole entry, looked up, the tested form may be a part): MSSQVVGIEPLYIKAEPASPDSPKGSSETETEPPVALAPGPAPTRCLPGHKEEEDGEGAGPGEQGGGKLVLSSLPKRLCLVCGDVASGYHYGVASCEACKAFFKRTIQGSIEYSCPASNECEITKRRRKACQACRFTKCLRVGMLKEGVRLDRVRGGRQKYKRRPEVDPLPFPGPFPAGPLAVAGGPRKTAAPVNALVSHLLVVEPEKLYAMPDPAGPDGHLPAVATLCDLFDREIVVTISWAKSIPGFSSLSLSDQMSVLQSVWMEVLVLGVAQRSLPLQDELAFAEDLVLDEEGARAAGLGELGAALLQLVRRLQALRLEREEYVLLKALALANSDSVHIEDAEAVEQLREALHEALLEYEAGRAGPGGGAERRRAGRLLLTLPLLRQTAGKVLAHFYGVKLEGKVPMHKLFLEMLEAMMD
Procedure, shortened: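 Reporter transcripts from ERRa-Gal4 chimera activity measured in transiently transfected human HepG2 cells 24 hours after dosing, using RT-PCR with 6-FAM primer extension, HpaI digestion and capillary electrophoresis; DMSO is baseline.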

[6] = target: X-box-binding protein 1 (Homo sapiens) (UniProt P17861); assay: ATG_Xbp1_CIS: Attagene CIS-FACTORIAL HepG2 Assay for human X-box Binding Protein 1 (XBP1) (AID 2282972; active = hit-call score of the fitted dose curve at least 0.9, where 1 is the maximum; inactive = score below 0.9); conditions: HepG2 XBP1 cis-element reporter, Attagene multiplex; actives raise or lower the signal
Sequence of X-box-binding protein 1 (Homo sapiens) (P17861 whole entry, looked up): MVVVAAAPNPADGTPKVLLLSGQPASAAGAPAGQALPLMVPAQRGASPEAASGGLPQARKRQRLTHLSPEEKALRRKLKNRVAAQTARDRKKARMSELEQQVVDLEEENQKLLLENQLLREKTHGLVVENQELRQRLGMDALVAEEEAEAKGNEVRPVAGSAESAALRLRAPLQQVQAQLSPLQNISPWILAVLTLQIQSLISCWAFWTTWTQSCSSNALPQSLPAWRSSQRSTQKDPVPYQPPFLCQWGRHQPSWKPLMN
Procedure, shortened: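 Changes in reporter transcript abundance, read by RT-PCR and capillary electrophoresis, reflect endogenous transcription factor activity. Transfected HepG2 cells received compound for 24 hours; DMSO defined baseline for bidirectional analysis.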

[7] = target: Glucocorticoid receptor (Homo sapiens) (UniProt P04150); assay: ATG_GR_TRANS: Attagene TRANS-FACTORIAL HepG2 Assay for human Glucocorticoid Receptor (GR) (AID 2282978); conditions: HepG2 Attagene TRANS GR reporter, mRNA transcription;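 note: activators score as hits since higher reporter transcript over DMSO is fitted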
Sequence of Glucocorticoid receptor (Homo sapiens) (P04150 whole entry, looked up, the tested form may be a part): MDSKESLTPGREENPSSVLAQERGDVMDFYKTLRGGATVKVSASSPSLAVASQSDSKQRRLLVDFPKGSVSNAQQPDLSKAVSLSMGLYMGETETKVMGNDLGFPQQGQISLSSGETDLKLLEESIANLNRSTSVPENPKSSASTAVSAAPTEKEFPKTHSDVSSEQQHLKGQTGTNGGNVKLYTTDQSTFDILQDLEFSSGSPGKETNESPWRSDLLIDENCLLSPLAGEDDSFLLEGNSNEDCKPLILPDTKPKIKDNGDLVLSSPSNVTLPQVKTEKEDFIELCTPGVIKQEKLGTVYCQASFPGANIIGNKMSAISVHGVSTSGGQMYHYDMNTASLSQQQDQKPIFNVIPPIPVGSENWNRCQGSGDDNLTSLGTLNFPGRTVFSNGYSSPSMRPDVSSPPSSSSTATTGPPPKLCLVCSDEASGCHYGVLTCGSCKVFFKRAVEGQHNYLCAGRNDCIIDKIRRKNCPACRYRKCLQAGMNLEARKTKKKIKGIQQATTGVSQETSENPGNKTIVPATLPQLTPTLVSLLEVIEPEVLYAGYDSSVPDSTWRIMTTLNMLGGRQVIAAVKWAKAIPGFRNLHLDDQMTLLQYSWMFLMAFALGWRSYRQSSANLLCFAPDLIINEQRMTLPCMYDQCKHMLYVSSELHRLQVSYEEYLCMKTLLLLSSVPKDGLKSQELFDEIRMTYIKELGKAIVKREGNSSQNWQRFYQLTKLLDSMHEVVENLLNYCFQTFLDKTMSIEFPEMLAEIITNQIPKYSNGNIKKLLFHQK
Procedure, shortened: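 HepG2 cells transiently transfected with multiplexed reporter units in which chimeric NR-GAL4 proteins drive GAL4-UAS reporters; 24 h compound exposure. Reporter mRNA measured by RT-PCR, 6-FAM labelling, HpaI digestion and capillary electrophoresis; gain-of-signal fitted versus DMSO.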

[8] = target: Oxysterols receptor LXR-beta (Homo sapiens) (UniProt P55055); assay: ATG_LXRb_TRANS: Attagene TRANS-FACTORIAL HepG2 Assay for human Liver X Receptor beta (LXRb) (AID 2282981); conditions: HepG2 Attagene TRANS GAL4-LXRb reporter, mRNA
Procedure, shortened: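 After 24 h of chemical treatment, transfected HepG2 cells yield total RNA; reporter cDNA is PCR-amplified, FAM-labelled, HpaI-cut and run on capillary electrophoresis. Signal reflects chimeric LXRb-Gal4 activity on GAL4-UAS reporters.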

[9] = target: Hepatocyte nuclear factor 4-alpha (Homo sapiens) (UniProt P41235); assay: ATG_HNF4a_TRANS: Attagene TRANS-FACTORIAL HepG2 Assay for human Hepatocyte Nuclear Factor 4 alpha (HNF4a) (AID 2282982); conditions: HepG2 HNF4a transactivation reporter, mRNA readout
Sequence of Hepatocyte nuclear factor 4-alpha (Homo sapiens) (P41235 whole entry, looked up): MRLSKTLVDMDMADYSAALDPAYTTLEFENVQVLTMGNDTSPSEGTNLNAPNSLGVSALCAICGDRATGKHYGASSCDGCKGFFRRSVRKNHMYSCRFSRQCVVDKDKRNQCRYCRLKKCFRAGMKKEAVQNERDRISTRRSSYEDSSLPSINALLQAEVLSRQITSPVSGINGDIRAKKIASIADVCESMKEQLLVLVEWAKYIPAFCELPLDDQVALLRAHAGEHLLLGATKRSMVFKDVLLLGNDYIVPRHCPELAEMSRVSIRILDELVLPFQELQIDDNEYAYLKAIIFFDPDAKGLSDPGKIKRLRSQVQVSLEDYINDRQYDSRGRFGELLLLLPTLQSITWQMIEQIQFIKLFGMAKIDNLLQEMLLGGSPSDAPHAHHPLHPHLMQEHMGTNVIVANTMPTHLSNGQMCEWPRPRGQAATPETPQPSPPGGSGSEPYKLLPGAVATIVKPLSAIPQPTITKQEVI
Procedure, shortened: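 Multiplexed reporter assay: transfected HepG2, 24 h exposure, total RNA → oligo(dT) RT → PCR → 6-FAM extension → HpaI digest → CE fluorescence. DMSO = negative control.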

[10] = ATG_M_06_TRANS: Attagene TRANS-FACTORIAL HepG2 Assay for M06 Transcription Factor (Internal Marker) (AID 2282983); conditions: HepG2 Attagene TRANS M06 internal marker reporter
Procedure, shortened: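 Background-control reporter readout: after 24 h chemical exposure of transiently transfected HepG2 (GAL4-UAS reporter units), mRNA quantified by RT-PCR with fluorescent labeling and capillary electrophoresis. Gain-of-signal fitting against DMSO baseline.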

[11] = ATG_M_32_TRANS: Attagene TRANS-FACTORIAL HepG2 Assay for M32 Transcription Factor (Internal Marker) (AID 2282984); conditions: HepG2 Attagene TRANS M32 internal marker reporter
Procedure, shortened: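 Cell-based TRANS-format assay in HepG2: exogenous chimeric GAL4 reporter units transiently expressed, compounds applied 24 h. Reporter mRNA detected by RT-PCR plus capillary electrophoresis; this readout is an internal background marker.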

[12] = target: Transcriptional activator Myb (Homo sapiens) (UniProt P10242); assay: ATG_Myb_CIS: Attagene CIS-FACTORIAL HepG2 Assay for human Myeloblastosis (Myb) Proto-Oncogene Transcription Factor (AID 2282986; active = hit-call score of the fitted dose curve at least 0.9, where 1 is the maximum; inactive = score below 0.9); conditions: HepG2 Attagene CIS-FACTORIAL Myb reporter transcription; actives raise or lower the signal
Sequence of Transcriptional activator Myb (Homo sapiens) (P10242 whole entry, looked up): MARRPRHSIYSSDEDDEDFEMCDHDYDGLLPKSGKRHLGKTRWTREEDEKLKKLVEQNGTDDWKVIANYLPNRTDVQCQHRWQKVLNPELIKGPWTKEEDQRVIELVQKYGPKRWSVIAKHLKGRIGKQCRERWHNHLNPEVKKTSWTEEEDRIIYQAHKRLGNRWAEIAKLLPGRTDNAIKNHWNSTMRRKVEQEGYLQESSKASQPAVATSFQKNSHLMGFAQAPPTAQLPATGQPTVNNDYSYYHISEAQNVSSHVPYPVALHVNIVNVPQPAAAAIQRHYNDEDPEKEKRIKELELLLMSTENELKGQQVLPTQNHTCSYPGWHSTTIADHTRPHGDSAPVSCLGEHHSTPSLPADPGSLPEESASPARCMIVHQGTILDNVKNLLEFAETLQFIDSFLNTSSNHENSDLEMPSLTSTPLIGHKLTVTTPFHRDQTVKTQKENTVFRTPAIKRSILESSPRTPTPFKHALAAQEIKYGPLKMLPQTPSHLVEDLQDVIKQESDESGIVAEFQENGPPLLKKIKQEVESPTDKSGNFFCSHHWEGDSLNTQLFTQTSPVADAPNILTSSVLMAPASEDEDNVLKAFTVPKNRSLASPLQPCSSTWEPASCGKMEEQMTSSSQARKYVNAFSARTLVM
Procedure, shortened: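 HepG2 cells were transiently transfected with cis-regulated multiple reporter transcription units reflecting endogenous Myb activity, then exposed to compound for 24 hours. Reporter mRNA was measured by RT-PCR with capillary electrophoresis; bidirectional fitting versus DMSO baseline.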

[13] = ATG_M_19_TRANS: Attagene TRANS-FACTORIAL HepG2 Assay for M19 Transcription Factor (Internal Marker) (AID 2282974); conditions: HepG2 Attagene TRANS-FACTORIAL M19 internal marker reporter
Procedure, shortened: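 HepG2 cells transiently transfected with multiple GAL4-UAS reporter transcription units were exposed to chemicals for 24 h. Reporter mRNA was read by RT-PCR, 6-FAM primer extension, HpaI digestion and capillary electrophoresis; gain of signal fitted relative to DMSO.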

[14] = ATG_GAL4_TRANS: Attagene TRANS-FACTORIAL HepG2 Assay for GAL4 (Internal Marker) (AID 2282976); conditions: HepG2 Attagene TRANS GAL4 internal marker reporter
Procedure, shortened: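 In transfected human HepG2 liver cells dosed 24 h, GAL4 reporter mRNA serves as a baseline marker. Detection by RT-PCR with fluorescent capillary electrophoresis, activity fitted upward relative to DMSO.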

[15] = target: Estrogen-related receptor gamma (Homo sapiens) (UniProt P62508); assay: ATG_ERRg_TRANS: Attagene TRANS-FACTORIAL HepG2 Assay for human Estrogen-Related Receptor gamma (ERRg) (AID 2282977); conditions: HepG2 Attagene TRANS reporter, ERRg transactivation;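 note: hits increase reporter signal over DMSO so potencies reflect activators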
Sequence of Estrogen-related receptor gamma (Homo sapiens) (P62508 whole entry, looked up, the tested form may be a part): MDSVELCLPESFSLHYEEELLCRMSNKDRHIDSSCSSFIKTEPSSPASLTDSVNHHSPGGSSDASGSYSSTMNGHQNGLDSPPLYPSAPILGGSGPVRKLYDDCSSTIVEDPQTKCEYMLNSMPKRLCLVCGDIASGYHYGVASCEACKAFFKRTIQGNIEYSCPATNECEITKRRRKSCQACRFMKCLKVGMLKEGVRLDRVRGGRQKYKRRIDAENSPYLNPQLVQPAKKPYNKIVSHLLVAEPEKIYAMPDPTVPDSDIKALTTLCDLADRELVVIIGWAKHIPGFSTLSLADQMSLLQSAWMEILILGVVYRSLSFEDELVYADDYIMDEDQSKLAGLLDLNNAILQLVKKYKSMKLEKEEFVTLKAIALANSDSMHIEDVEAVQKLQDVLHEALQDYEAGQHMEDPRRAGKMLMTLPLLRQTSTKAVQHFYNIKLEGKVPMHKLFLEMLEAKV
Procedure, shortened: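 Exogenous NR-Gal4 chimera activity was assessed in HepG2 cells bearing transfected GAL4-UAS reporters. After 24 h dosing, total RNA underwent RT-PCR, fluorescent primer extension and HpaI digestion before capillary electrophoresis, with gain of signal scored against DMSO.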

[16] = target: Bile acid receptor (Homo sapiens) (UniProt Q96RI1); assay: ATG_FXR_TRANS: Attagene TRANS-FACTORIAL HepG2 Assay for Farnesoid X Receptor (FXR) (AID 2282979); conditions: HepG2 Attagene TRANS FXR-GAL4 reporter transcription;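 note: hits raise reporter mRNA above DMSO so AC50 marks FXR activation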
Sequence of Bile acid receptor (Homo sapiens) (Q96RI1 whole entry, looked up, the tested form may be a part): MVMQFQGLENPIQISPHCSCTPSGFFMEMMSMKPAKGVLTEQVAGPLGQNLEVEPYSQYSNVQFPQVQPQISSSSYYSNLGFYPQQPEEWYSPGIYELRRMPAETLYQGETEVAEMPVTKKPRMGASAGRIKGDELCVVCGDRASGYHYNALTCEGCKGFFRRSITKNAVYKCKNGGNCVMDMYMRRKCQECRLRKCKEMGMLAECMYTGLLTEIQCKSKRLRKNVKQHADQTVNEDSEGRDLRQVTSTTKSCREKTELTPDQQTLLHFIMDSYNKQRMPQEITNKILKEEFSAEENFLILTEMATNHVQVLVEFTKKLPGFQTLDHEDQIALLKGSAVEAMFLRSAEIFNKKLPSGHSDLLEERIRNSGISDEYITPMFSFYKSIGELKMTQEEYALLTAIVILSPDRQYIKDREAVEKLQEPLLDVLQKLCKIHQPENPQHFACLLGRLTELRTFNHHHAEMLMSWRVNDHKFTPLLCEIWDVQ
Procedure, shortened: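 Reporter transcripts from transfected HepG2 cells were measured 24 h after dosing, using RT-PCR with capillary electrophoresis of 6-FAM-labelled fragments. The read-out reflects activity of exogenous FXR-Gal4 chimera on GAL4-UAS units, with induction relative to DMSO.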

[17] = target: Oxysterols receptor LXR-alpha (Homo sapiens) (UniProt Q13133); assay: ATG_LXRa_TRANS: Attagene TRANS-FACTORIAL HepG2 Assay for human Liver X Receptor alpha (LXRa) (AID 2282980); conditions: HepG2 Attagene TRANS reporter, LXRa transactivation
Procedure, shortened: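 Chemical-induced reporter mRNA measured by RT-PCR with fluorescent labelling and capillary electrophoresis after 24 h dosing of transiently transfected HepG2 cells expressing exogenous NR-Gal4 chimeras; increases scored against DMSO baseline.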

[18] = target: Nuclear receptor subfamily 4 group A member 2 (Homo sapiens) (UniProt P43354); assay: ATG_NURR1_TRANS: Attagene TRANS-FACTORIAL HepG2 Assay for human Nuclear Receptor Related Protein 1 (NURR1) (AID 2282985); conditions: HepG2 Attagene TRANS reporter, mRNA readout
Sequence of Nuclear receptor subfamily 4 group A member 2 (Homo sapiens) (P43354 whole entry, looked up, the tested form may be a part): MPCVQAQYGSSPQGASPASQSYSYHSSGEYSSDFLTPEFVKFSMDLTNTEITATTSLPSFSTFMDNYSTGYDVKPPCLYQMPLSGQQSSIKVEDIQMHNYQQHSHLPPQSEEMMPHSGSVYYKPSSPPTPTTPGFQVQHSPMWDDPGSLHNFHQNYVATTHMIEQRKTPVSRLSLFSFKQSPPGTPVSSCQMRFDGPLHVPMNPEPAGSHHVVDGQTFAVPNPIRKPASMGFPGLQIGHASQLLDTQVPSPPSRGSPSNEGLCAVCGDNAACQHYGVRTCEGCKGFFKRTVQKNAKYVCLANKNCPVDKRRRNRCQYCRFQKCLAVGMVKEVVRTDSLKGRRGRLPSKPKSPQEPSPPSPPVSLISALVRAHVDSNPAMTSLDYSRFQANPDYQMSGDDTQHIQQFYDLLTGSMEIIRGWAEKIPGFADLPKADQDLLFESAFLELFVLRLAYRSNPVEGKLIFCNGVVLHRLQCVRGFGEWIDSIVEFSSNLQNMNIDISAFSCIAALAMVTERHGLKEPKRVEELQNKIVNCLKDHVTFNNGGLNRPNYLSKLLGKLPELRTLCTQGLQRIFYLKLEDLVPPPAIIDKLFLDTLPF
Procedure, shortened: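 Measures transcriptional activation by an exogenous NR-Gal4 chimera in transfected HepG2 liver cells. After 24 h, reporter RNA is reverse-transcribed, amplified and resolved by capillary electrophoresis; DMSO defines baseline.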

[19] = target: Estrogen receptor (Homo sapiens) (UniProt P03372); assay: ATG_ERa_TRANS: Attagene TRANS-FACTORIAL HepG2 Assay for human Estrogen Receptor alpha (ERa) (AID 2282970); conditions: HepG2 Attagene TRANS ERa GAL4 reporter, mRNA
Sequence of Estrogen receptor (Homo sapiens) (P03372 whole entry, looked up, the tested form may be a part): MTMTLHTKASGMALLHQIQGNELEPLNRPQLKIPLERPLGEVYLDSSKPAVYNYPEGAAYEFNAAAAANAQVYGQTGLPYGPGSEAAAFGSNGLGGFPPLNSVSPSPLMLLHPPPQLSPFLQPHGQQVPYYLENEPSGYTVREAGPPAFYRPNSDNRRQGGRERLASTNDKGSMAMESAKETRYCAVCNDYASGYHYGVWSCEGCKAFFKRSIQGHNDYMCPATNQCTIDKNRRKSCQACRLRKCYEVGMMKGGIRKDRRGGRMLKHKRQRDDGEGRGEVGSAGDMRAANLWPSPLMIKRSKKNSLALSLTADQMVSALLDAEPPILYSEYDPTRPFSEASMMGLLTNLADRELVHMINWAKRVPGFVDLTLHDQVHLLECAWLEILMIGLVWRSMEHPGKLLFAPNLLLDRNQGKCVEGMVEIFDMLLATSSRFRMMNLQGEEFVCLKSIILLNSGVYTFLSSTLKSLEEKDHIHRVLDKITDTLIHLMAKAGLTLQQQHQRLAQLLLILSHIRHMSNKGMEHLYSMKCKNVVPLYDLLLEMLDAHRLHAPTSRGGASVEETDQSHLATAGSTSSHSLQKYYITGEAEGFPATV
Procedure, shortened: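 Reporter transcripts were measured 24 h after dosing by RT-PCR with fluorescent primer extension and capillary electrophoresis. The system is transiently transfected HepG2 expressing exogenous NR-Gal4 chimeras driving GAL4-UAS reporters; DMSO is the baseline.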

Measured: AC50

O=c1cccc[nH]1
not listed: [13] | [14] | [15] | [16] | [17] | [18] | [19]
inactive: all other assays above

CSc1ccc(O)cc1C
not listed: [8] | [9] | [10] | [11] | [12] | [17] | [18] | [19]
inactive: all other assays above

CCC(C)CO (stereo unspecified)
not listed: [6] | [9] | [14] | [19]
inactive: all other assays above

O=C(O)C(F)(F)C(F)(F)C(F)(F)C(=O)O
not listed: [5] | [7] | [14] | [15] | [17] | [18]
inactive: all other assays above

CCOCN(C(=O)CS(=O)(=O)O)c1c(C)cccc1CC
not listed: [5] | [10] | [11] | [12] | [13] | [15] | [19]
inactive: all other assays above

C#CC(O)CCC (stereo unspecified)
not listed: [7] | [9] | [10] | [13] | [15] | [18] | [19]
inactive: all other assays above

CCCCCC/C=C/CCCCCCCC(=O)O
active: [18] 67.1 µM
inactive: [1] | [2] | [3] | [4] | [19] | [6] | [7] | [16] | [10] | [11]

COc1ccccc1C=O
inactive: [1] | [2] | [3] | [4] | [6] | [14] | [7] | [16] | [8] | [11]

CCCCCCCC/C=C\CCCCCCCC(=O)N(C)CC(=O)O
inactive: [1] | [2] | [3] | [4] | [19] | [15] | [7] | [16] | [11] | [12]

NC(O)(C(F)(F)F)C(F)(F)F
inactive: [1] | [2] | [3] | [4] | [6] | [14] | [9] | [10] | [12]

O=C(Cl)C(F)(F)C(F)(F)C(F)(F)C(F)(F)C(F)(F)C(F)(F)C(F)(F)F
inactive: [1] | [2] | [3] | [4] | [6] | [16] | [17] | [8] | [10] | [12]
active: [18] 38.9 µM
